Screens (PubChem)
uPA generation = inhibitors of cell surface uPA generation; cell surface uPA generation assay, qHTS; Potency, µM (doses to about 38.3 µM), hits mostly inhibitors; actives 0.31% (n = 330,000); active = well fitted inhibition curve with a large enough effect; inconclusive = small, poorly fitted or top-dose-only effect; inactive = no such curve, though single readings can be large or run the other way; tested in mouse RAW 264.7 cells; also: nearly all actives have a fitted effect of over 55% in size
DT40 TDP1 no CPT = qHTS for Inhibitors of human tyrosyl-DNA phosphodiesterase 1 (TDP1): qHTS in cells in absence of CPT; DT40 Tdp1-/- hTDP1 cells, no CPT, ATP luminescence, 48 h; Potency, µM (titrated, usually from 46.2 µM), actives largely listed as inhibitors; actives 15% (n = 420,000); AID 686978, 2013; also: nearly all actives have a fitted effect of over 55% in size
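Cells were dispensed at 400 per well, compounds added by pin tool, plates incubated ≥48 hr at 37 °C, then CellTiter-Glo added for 30 min at room temperature before luminescence reading. Line: DT40 Tdp1-/- complemented with hTDP1; camptothecin omitted.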
IL1B secr inh = blocks inflammasome-driven IL-1 beta release; AID 743279; THP-1 LPS/ATP IL-1B secretion, AlphaLISA, 16 h; hits give low values; activity change, % at 57.5 µM; actives 4.7% (n = 360,000); in the data active = activity change below about -50%; inconclusive = mostly about -30% to -49%
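Secreted IL-1B measured by AlphaLISA bead assay after 16 h compound exposure of THP-1 cells; compounds (final up to 57.5 uM) added 1 h before LPS (250 ng/mL) and ATP (1.25 mM) stimulation; lower signal means less secretion.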
HT1080-NT tox = kills 2HG-producing HT-1080-NT fibrosarcoma cells. AID 686970. actives 1.6% (n = 360,000). Potency, µM (doses to about 46.1 µM), hits mostly cytotoxic. HT-1080-NT fibrosarcoma viability, CellTiter-Glo ATP luminescence, 48 h;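 also: NT is the 2HG producing partner of a matched IDH1 knockdown line; nearly all actives have a fitted effect of over 55% in size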
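Toxicity toward the 2HG-producing NT line was scored as %Activity, normalised to DMSO and no-cell wells, from CellTiter-Glo luminescence after 48 hours' treatment.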
HT1080 IDH1KD tx = toxicity to HT-1080 IDH1 knockdown cells (counter line) | HT-1080 IDH1 knockdown viability, ATP luminescence, 48 h | Potency, µM (titrated, usually from 46.1 µM), most hits filed as cytotoxic | actives 2% (n = 360,000) | AID 686971
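After a 2 h attachment period, IDH1KD HT-1080 cells took pin-transferred compound for 48 h at 37 °C; ATP-based luminescence after 10 min room-temperature reagent incubation reported viability.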
DT40 TDP1 CPT = growth inhibition of DT40 Tdp1-/-;hTDP1 cells with camptothecin (screen for TDP1 inhibitors) | chicken DT40 Tdp1-/-;hTDP1 cells + 20 nM CPT, ATP luminescence, 48 h | Potency, µM (highest dose often 46.2 µM), hits mostly inhibitors | actives 12% (n = 420,000) | AID 686979; also: nearly all actives have a fitted effect of over 55% in size
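Chicken DT40 Tdp1-/- cells stably complemented with human TDP1 were seeded at 400 cells/well in medium containing 20 nM camptothecin, exposed to pin-transferred compounds, and grown at 37 °C for at least 48 hr. Viability was read as ATP luminescence.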
A number is an active result; – = inactive; ? = inconclusive; · = no result shown; [ ] = another dose, or the depositor's remark. Hits are enriched below; roughly 19% of the tested compounds scored in any of these assays. Unless noted, calls follow the shape of the dose curve; as a rule, active = well fitted curve in the direction sought with a large enough effect; inconclusive = small, poorly fitted or top-dose-only effect, or another doubt; inactive = no such curve, though single readings can be large; an effect the other way counts as inactive or inconclusive.

SMILES	uPA generation	DT40 TDP1 no CPT	IL1B secr inh	HT1080-NT tox	HT1080 IDH1KD tx	DT40 TDP1 CPT
COc1ccc(S(=O)(=O)N2CCCCC2)cc1NC(=O)c1ccc(Cl)nc1	–	–	–	–	–	?
CCc1nc2ccc(C(=O)Nc3cc(-c4ccccc4)ccc3OC)cn2c1N(C=O)CCC(C)C	·	14.6µM	-59.8	–	?	16.4µM
CSC(=S)N/N=C(\C)c1ccccc1	–	?	–	–	–	3.26µM
CC1CN(S(=O)(=O)c2cccc(C(=O)Nc3ccc(S(=O)(=O)NC4=NCCCCC4)cc3)c2)CC(C)O1 (configuration not stated)	–	?	–	–	–	?
Cc1cccnc1Nc1nc(-c2ccccn2)cs1	–	0.15µM	-111	1.3µM	1µM	0.13µM
CC(C)(C)OC(=O)N1CCN(C(=O)c2[nH]cnc2C(=O)Nc2ccc(Cl)cc2)CC1	–	?	-52	–	–	?
Cc1c(C(=O)NCc2ccccc2)sc2nc3n(c(=O)c12)CCC3	·	–	·	·	·	–
Cc1ccccc1CSCC(=O)c1c(N)n(C)c(=O)n(C)c1=O	–	?	–	–	–	?
O=C1OC(c2ccc(O)cc2)(c2ccccc2O)c2ccccc21 (configuration not stated)	–	–	?	–	–	–
O=C1C=C(C#Cc2ccccc2)C[C@@H](c2ccc(F)cc2)C1	·	4.61µM	-84.9	?	–	4.61µM
CCc1nc2ccc(C(=O)NCCC(C)C)cn2c1N(CCN(C)C)CC1CC1	·	–	–	–	–	–
Nc1nc(NCc2ccco2)nc(NC2CCCCC2)c1[N+](=O)[O-]	–	–	·	–	–	–
CN(Cc1ccccc1)C(=O)c1cccc(NC(=O)Cc2ccc(NC(=O)C3CCCN(C(=O)C4CCCCC4)C3)cc2)c1 (configuration not stated)	–	?	–	–	–	16µM
c1ccc(-c2ccc(N3CC4(CCNCC4)C3)cc2)cc1	·	2.6µM	·	·	·	4.1µM
CC(C)Oc1ccc(CNC(=O)CCCn2c(=O)c3cccn3c3cccnc32)cc1	·	16µM	·	·	·	26µM
COc1ccc(OC)c(NC(=O)c2nnn(Cc3ccc(Br)cc3F)c2N)c1	–	18µM	–	–	–	8.2µM
CC(C)N1CCc2c(sc(NC(=O)CCS(=O)(=O)c3ccccc3)c2C#N)C1	–	26µM	–	–	–	?
NC(=O)c1cccc(Nc2nc(C(N)C3CCCCC3)cs2)n1 (configuration not stated)	·	?	–	?	–	?
COc1ccc(NC(=O)CN2C(=O)CCn3nc(-c4cccn4C)cc32)cc1Cl	·	–	·	·	·	–
CC1CCN(S(=O)(=O)c2ccc3c(c2)NC(=O)CS3)CC1	–	–	–	–	–	–
CC(C)CN1CCc2nc(Nc3ccc(F)cc3F)ncc2C1	·	?	·	·	·	–
CC(C)Cn1c(N)c(C(=O)COC(=O)CC23CC4CC(CC(C4)C2)C3)c(=O)n(C)c1=O	–	7.3µM	?	?	?	7.3µM
CN(CC(=O)NCC(=O)Nc1ccc(F)cc1)CC(=O)Nc1ccc(Cl)c(C(F)(F)F)c1	–	–	-72	–	–	–
c1ccc(-c2ncc(CN3CCN(c4ccccn4)CC3)[nH]2)cc1	–	–	–	–	–	–
COc1ccccc1NC(=O)c1ccccc1NC(=O)c1cccs1	–	?	–	–	–	23µM
SMILES	uPA generation	DT40 TDP1 no CPT	IL1B secr inh	HT1080-NT tox	HT1080 IDH1KD tx	DT40 TDP1 CPT
COCc1cn(CC[C@@H]2CC[C@@H](NC(=O)Nc3ccc4c(c3)OCO4)[C@@H](CO)O2)nn1	·	–	–	–	–	–
O=C1CCCC2=C1C(c1ccc(Cl)cc1)n1c(s/c(=C\c3ccc4ccncc4c3)c1=O)=N2 (configuration not stated)	–	21µM	–	–	–	?
CCOCCCNC(=S)N1CCC(C(=O)c2ccc(C)cc2)CC1	–	?	–	–	–	18.4µM
COc1ccc(CNC(=O)c2sc3nc[nH]c(=O)c3c2C)cc1	·	–	·	·	·	–
CCNC(=O)c1cnc2sc(N3CCCCCC3)nn2c1=O	·	–	·	·	·	–
Cc1cc2ncn(CCOc3ccccc3)c2cc1C	–	?	–	–	–	?
CCO[C@H]1OC(C(=O)NCc2nc3ccccc3[nH]2)=C[C@@H](C2CC2)[C@@H]1CCCO	?	0.58µM	–	?	2.1µM	0.82µM
Cc1nc(N2CCN(C(=O)c3ccco3)CC2)[nH]c(=O)c1C	–	–	–	–	–	–
CC1CN(C(=S)Nc2ccccc2C(F)(F)F)CC(C)O1 (configuration not stated)	–	–	–	–	–	–
O=C(Oc1c(CN2CCOCC2)cc(Cl)c2cccnc12)c1ccccc1Cl	–	2.91µM	-91.3	?	6.51µM	2.31µM
COc1ccc(C(=O)Nc2ccc(Cl)cc2C(=O)NCc2ccco2)cc1OC	–	?	-58	–	–	?
CN(C)CCCNc1cc(C(C)(C)C)nc2c(-c3ccc(Cl)cc3)cnn12	–	?	-105	18µM	12µM	13µM
COc1cc(Cl)c(NC2=CC(=O)C(=O)c3ccccc32)c(OC)c1	3.2µM	?	?	9.2µM	8.2µM	12µM
CCCCOc1ccc(C(=O)N(Cc2ccco2)Cc2ccco2)cc1	·	21µM	·	·	·	?
CCN(CC)CCn1c(=N)n(CC(O)COc2ccccc2C)c2ccccc21 (configuration not stated)	·	2.6µM	·	·	·	8.2µM
C(=N\Nc1nc(-c2ccccc2)cs1)/c1ccncc1	–	?	?	–	–	–
Cc1cc(C)c(C(N)=O)c(Nc2ccc(F)cc2)n1	–	–	–	–	–	–
CCCC1CCc2c(sc(NC(=O)OCC)c2C#N)C1 (configuration not stated)	–	23µM	?	?	18µM	15µM
CC(C)C(=O)N1CCN(c2ccc([N+](=O)[O-])c(NC(C)c3ccccc3)c2)CC1 (configuration not stated)	–	16.4µM	-63.8	?	–	?
COc1ccc(CN(Cc2nc3ccccc3c(=O)[nH]2)C(=O)C(C)(C)C)cc1	–	?	–	–	–	?
Cn1nc(-c2ccccc2)c(-c2nc(-c3cccc(C(F)(F)F)c3)no2)c1Cl	–	1.6µM	–	–	–	?
CC[C@H](C)N(C)C(=O)c1cc2ccccc2c(-c2ccccc2Cl)n1	·	30µM	·	·	·	?
O=C(NCC1CCN(Cc2ccccc2F)CC1)Nc1cccc(Br)c1	–	16µM	-84	?	?	?
Cc1cc(NC(=O)C(C)SCC(=O)N(Cc2ccccc2)c2ccccc2)no1 (configuration not stated)	–	?	–	–	–	–
O=C(NCc1ccco1)c1cc2cc(Br)ccc2o1	–	?	?	–	–	?
CCOc1cc(/C=C2\N=C(SC)SC2=O)cc([N+](=O)[O-])c1OC(C)=O	–	?	–	–	–	18µM
